# Assay outcomes deposited in PubChem by National Center for Advancing Translational Sciences (NCATS).
# Sampled rows, rich in hits. Any-hit rate of the full collection: about 15%.
# HCV inh – blocks hepatitis C virus; Huh7.5.1 HCVcc-Cre infection, luciferase reporter, 44 h; Potency, µM (top dose mostly 41.8 µM), for the others: top-dose activity change, negative = inhibition, hits mostly inhibitors; 3.4% of 340,000 active; also: potency is read from the fitted curve at half-maximal effect; % is scaled to controls: 0 for no effect and ±100 for the full control effect
#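 Antiviral activity was scored by luciferase reporter output from cells infected with HCVcc-Cre (~0.5 moi) in presence of compound, 44 h infection period, cells seeded 1,000/well 4 h prior.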
# HCMV antiviral – inhibitors of human cytomegalovirus; AID 1259415; 4.5% of 410,000 active; HFF cells, HCMV-luciferase reporter, 72 h; stronger effect = lower value; activity change, negative = inhibition, % at 57.5 µM; in the data active = activity change below about -60%; inconclusive = no clear call, values can overlap the other calls; inactive = above about -39%; also: % is scaled to controls: 0 for no effect and ±100 for the full control effect
#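 Screen run at 2 compound doses on HFFs infected with reporter HCMV, MOI 1 PFU/cell. Luciferase activity from cell lysates at 72 h post infection gave inhibition relative to buffer-only and Salinomycin wells.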
# Pf growth 96h – inhibits malaria parasite growth, 96 h; P. falciparum luciferase reporter growth, 96 h; Potency, µM (doses to about 28.7 µM), for the others: top-dose activity change, negative = inhibition, hits mostly inhibitors; 6.9% of 320,000 active; AID 504834; also: potency is read from the fitted curve at half-maximal effect; % is scaled to controls: 0 for no effect and ±100 for the full control effect
#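 Luminescence readout: decreased luciferase signal marks inhibited growth of reporter-expressing P. falciparum in infected red cells (2% hematocrit, 0.05% parasitemia final), exposed to compound two generations (96 h, 37 C, 5% CO2).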
# Sm TGR inh – blocks Schistosoma mansoni thioredoxin glutathione reductase; Q962Y6; purified TGR, DTNB reduction, TNB absorbance 405 nm; Potency, µM (titrated, usually from 114 µM), for the others: at the highest dose activity change, negative = inhibition, actives largely listed as inhibitors; 3% of 360,000 active; AID 485364; also: potency is read from the fitted curve at half-maximal effect; % is scaled to controls: 0 for no effect and ±100 for the full control effect; nearly all actives have a fitted effect of over 60% in size
#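 TGR 20 nM + NADPH 100 uM (dispensed conc.), cpd preinc 15 min RT; start with NADPH (500 uM addition) then DTNB (15 mM addition). Kinetic TNB absorbance, 405 nm filter. Four-parameter Hill fit across titration.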
# SARS PLP yeast – SARS-CoV PLP inhibition in yeast | S. cerevisiae expressing SARS-CoV PLpro, growth rescue | Potency, µM (highest dose often 32.9 µM), for inactives: at the highest dose activity, positive = growth rescue, most hits filed as activators | 0.19% of 330,000 active | AID 485353; calls by dose curve; also: potency is read from the fitted curve at half-maximal effect; 0% is about no effect; nearly all actives have a fitted effect of over 55% in size
# Pf growth 48h – inhibits P. falciparum growth in the first generation, 48 h. P. falciparum luciferase growth in erythrocytes, 48 h. Potency, µM (titrated, usually from 28.7 µM), without a hit: at the top dose activity change, negative = inhibition, hits mostly inhibitors. 5.9% of 310,000 active. AID 504832; also: potency is read from the fitted curve at half-maximal effect; % is scaled to controls: 0 for no effect and ±100 for the full control effect
#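 Read-out is firefly luciferase luminescence from an integrated reporter in P. falciparum, so falling signal marks reduced parasite growth. Infected erythrocytes were at 2% hematocrit and 0.1% parasitemia (final) in Albumax-supplemented RPMI 1640.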
# The depositor's hits bear a star; u = inconclusive; x = not tested or not shown; [ ] = remark or other dose. Unless noted, calls follow the shape of the dose curve; as a rule, active = well fitted curve in the direction sought with a large enough effect; inconclusive = small, poorly fitted or top-dose-only effect, or another doubt; inactive = no such curve, though single readings can be large; an effect the other way counts as inactive or inconclusive.
SMILES,HCV inh,HCMV antiviral,Pf growth 96h,Sm TGR inh,SARS PLP yeast,Pf growth 48h
O=C(NCC(c1ccco1)N1CCCC1)c1ccccc1F (stereo unspecified),1%,-4,x,-9%,-2%,4%
CN(C)CCNC(=O)COc1ccc(C23CC4CC(CC(C4)C2)C3)cc1,11µM*,-68*,52%,16%,-1%,-4%[5.75 µM]
COc1ccc(C(=O)COC(=O)c2ccc(NC(=O)c3ccccc3)cc2)cc1,10µM*,2,11%,32%,2%,21%
CC(C)n1nc(C(=O)NNC(=O)c2ccc(OC(F)F)cc2)c2ccccc2c1=O,u,-16,u,-18%,2%,u
Cc1c(C(=O)NC(=S)Nc2ccc(NC(=O)c3cccs3)cc2)oc2ccccc12,-13%,-35,u,0.63µM*,-38%,-9%
COc1ccc(CCNc2ccc([N+](=O)[O-])cn2)cc1,u,5,13µM*,-19%,-11%,u
Cc1[nH]n(-c2ccccc2)c(=O)c1C(c1cc(Cl)ccc1O)c1c(C)[nH]n(-c2ccccc2)c1=O,x,66,x,-9%,x,x
Cc1ccc(CCNC(=O)CCSCc2ccccc2Cl)cc1,x,-17,x,-6%,x,x
CCN1CCN(C2=C(NS(=O)(=O)c3ccc(C)cc3)C(=O)c3ccccc3C2=O)CC1,u,0,1.7µM*,u,-4%,2.9µM*
O=C1c2ccccc2C(=O)N1c1ccc(Cl)cc1,x,x,28%,8%,0%,x
Cc1ccc(SC(CC(=O)c2ccc(C)cc2)C(=O)O)cc1 (stereo unspecified),2%,7,u,13µM*,-2%,x
O=C(NC1CCN(S(=O)(=O)c2cccc([N+](=O)[O-])c2)CC1)C1CCCCC1,1%,10,9%,-8%,4%,-8%
Cc1ccc2oc3c(c(=O)c2c1)C(c1cccc(Br)c1)N(Cc1ccco1)C3=O (stereo unspecified),x,-18,13µM*,-1%,1%,-25%
CC(=O)c1ccc(OC(=O)COc2ccccc2)cc1,4%,8,u,u,x,62%
O=C(NCCCN1CCOCC1)C(=O)N/N=C/c1c2ccccc2cc2ccccc12,11µM*,-93*,u,2%,u,-9%
CCN1C(C(=O)c2ccccc2)=C(OC(=O)c2ccc(Cl)cc2)c2ccccc2S1(=O)=O,x,-77*,x,-1%,x,x
CN(C)CCN(C(=O)CCS(=O)(=O)c1ccccc1)c1nc2c(F)cccc2s1,9%,-12,2.6µM*,u,-9%,25%
COc1ccc(S(=O)(=O)N2c3ccccc3OCC2c2ccccc2)cc1 (stereo unspecified),u,u,u,4%,1%,13µM*
COC(=O)c1nn(-c2ccc(OC)cc2)ccc1=O,-2%,5,0%,-2%,-2%,x
CCOC(=O)C1=C(CSc2nc3c(cc2C#N)CN(C)CC3)OC(N)=C(C#N)C1c1ccc(Cl)cc1 (stereo unspecified),13µM*,-1,u,-34%,2%,u
O=c1c2ccccc2ccc2ccccc12,-4%,-104*,22%,2%,-6%,16%
COc1ccc(OC)c(CCNC(=O)CS(=O)(=O)Cc2nc(-c3ccc(C)cc3)oc2C)c1,3.5µM*,2,53%,-9%,2%,9%
CC(=O)Cc1nsc(NC(=O)c2cc(-c3ccccc3Cl)oc2C)n1,-23%,-12,-15%,-1%,-2%,x
CCOC(=O)c1c(NC(=O)C2CCCCC2)sc2c1CCN(CC)C2,-12%,-17,-14%,-10%,-2%,u
COc1cc(CNC(C)(C)CO)cc(Br)c1OCc1ccccc1,-19%,-32,u,-1%,0%,u
SMILES,HCV inh,HCMV antiviral,Pf growth 96h,Sm TGR inh,SARS PLP yeast,Pf growth 48h
Cc1cccc(C)c1-n1nnnc1C(c1ccnc2ccccc12)N(Cc1ccccc1)Cc1ccccc1 (stereo unspecified),x,-72*,x,x,x,x
CCN(CC)S(=O)(=O)c1cccc(S(=O)(=O)N2CCCCC2)c1,7%,0,0%,-3%,3%,x
Cc1cccn2c(=O)c3cc(C(=O)NCc4ccccc4)c(=N)n(CCCN4CCOCC4)c3nc12,u,-31,x,x,x,x
Cc1ccc2nc(-c3ccc(NC(=O)Cc4cccs4)cc3)[nH]c2c1,11µM*,25,4.1µM*,-14%,8%,u
CCC(C)NCCC(=O)Nc1ccc(Cl)c(S(=O)(=O)Nc2ccc(Cl)cc2)c1 (stereo unspecified),u,-2,9.3µM*,8%,-1%,10µM*
Cc1ccc(OCC(=O)OCCN2C(=O)c3ccccc3C2=O)cc1C,25%,22,1.9µM*,2%,-17%,10%
O=C(NNC(=S)Nc1ccccc1C(F)(F)F)C1CC1,9%,7,23%,20%,-2%,-1%
CCO[C@@H]1OC(C(=O)Nc2ccccc2)=C[C@H](c2ccc3c(c2)OCO3)[C@H]1CCCO,0%,8,u,0%,0%,-47%
COCCSc1nc2sc3c(c2c(=O)n1-c1ccccc1)CCN(C)C3,u,x,u,-34%,-1%,x
CN(C=O)c1ccc(CSc2ccccc2)cc1,3%,u,x,x,x,x
CSc1ccccc1NC(=O)c1ccoc1C,u,-22,x,-9%,-9%,-6%
CCCN1CCc2c(sc3nc(SC)n(-c4ccccc4)c(=O)c23)C1,u,u,0.74µM*,-18%,1%,0.93µM*
CCOC(=O)Cn1c(=O)n(-c2ccc(Cl)cc2)c2nc(-c3ccc(Cl)cc3)nc(C(N)=O)c21,x,-5,x,-4%,x,x
CC(C)(C)C1c2[nH]c3ccccc3c2CCN1Cc1cccc(OCCO)c1 (stereo unspecified),-14%,23,u,-7%,1%,27%
COc1ccc(OC)c(NC(=O)CSc2nccn2-c2cc(C)cc(C)c2)c1,x,-6,x,0%,x,x
